High-throughput results from PubChem BioAssay.
The list is not random: actives were taken first. Their share in the collection is about 9.5%.
Tau fibril FP – blocks human tau fibril formation measured by polarization; P10636; K18 P301L tau heparin fibrillization, Alexa594 FP, 6 h; Potency, µM (highest dose often 57.7 µM), inactives show at the top dose activity, negative = inhibition, hits mostly inhibitors; 0.39% of 280,000 active; AID 1468; further: nearly all actives have a fitted effect of over 55% in size
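FP of Alexa 594-tau after heparin (20 uM) induction. Substrate: human K18 P301L, 15 uM unlabeled, 0.24 uM labeled. Buffer 100 mM sodium acetate pH 7. 6 hr, 37 C.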
Tau fluor counter – counter-screen for tau fibril formation inhibitors. 0.93% of 280,000 active. Potency, µM (doses to about 57.7 µM), without a hit: at the highest dose activity change, negative = decrease. tau K18 P301L Alexa594 fluorescence, heparin fibrillization; further: nearly all actives have a fitted effect of over 55% in size
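Human K18 P301L tau (15 uM unlabeled plus 0.24 uM Alexa 594-labeled, final) in 100 mM sodium acetate pH 7 was mixed with compound and 20 uM heparin and incubated 6 hr at 37 C.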
Tau ThT inhib – blocks human tau fibril formation measured by thioflavin T; Potency, µM (doses to about 57.4 µM), inactives show at the highest dose activity, negative = inhibition, most hits filed as inhibitors; recombinant tau K18 P301L, heparin-induced fibrillization, ThT fluorescence; 2.1% of 270,000 active; P10636; AID 1460; further: nearly all actives have a fitted effect of over 55% in size
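ThT emission at 510 nm, taken 1 hr after adding 30 uM dye, quantifies aggregates formed when 20 uM heparin acts on human tau K18 P301L for 6 hr at 37 C.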
NPSR antag – neuropeptide S receptor (human) antagonism, cAMP; Q6W5P4; CHO-NPSR cells, cAMP TR-FRET, antagonist mode; Potency, µM (top dose mostly 38.3 µM), for inactives: top-dose activity change, negative = inhibition, actives largely listed as inhibitors; 1% of 220,000 active; AID 1461; further: nearly all actives have a fitted effect of over 50% in size
ALDH1A1 block – inhibitors of human aldehyde dehydrogenase 1A1 | Purified ALDH1A1, NADH fluorescence, propionaldehyde substrate | 7.3% of 220,000 active | P00352 | AID 1030 | Potency, µM (top dose mostly 75.3 µM), for inactives: at the top dose activity, negative = inhibition, actives largely listed as inhibitors; active means well fitted inhibition curve with a large enough effect, not every such curve was filed as active; inconclusive means small, poorly fitted or top-dose-only effect, or another doubt; inactive means no such curve, though single readings can be large or run the other way;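 further: plate controls were no enzyme wells and a reference inhibitor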
Target sequence (P00352 whole entry, looked up): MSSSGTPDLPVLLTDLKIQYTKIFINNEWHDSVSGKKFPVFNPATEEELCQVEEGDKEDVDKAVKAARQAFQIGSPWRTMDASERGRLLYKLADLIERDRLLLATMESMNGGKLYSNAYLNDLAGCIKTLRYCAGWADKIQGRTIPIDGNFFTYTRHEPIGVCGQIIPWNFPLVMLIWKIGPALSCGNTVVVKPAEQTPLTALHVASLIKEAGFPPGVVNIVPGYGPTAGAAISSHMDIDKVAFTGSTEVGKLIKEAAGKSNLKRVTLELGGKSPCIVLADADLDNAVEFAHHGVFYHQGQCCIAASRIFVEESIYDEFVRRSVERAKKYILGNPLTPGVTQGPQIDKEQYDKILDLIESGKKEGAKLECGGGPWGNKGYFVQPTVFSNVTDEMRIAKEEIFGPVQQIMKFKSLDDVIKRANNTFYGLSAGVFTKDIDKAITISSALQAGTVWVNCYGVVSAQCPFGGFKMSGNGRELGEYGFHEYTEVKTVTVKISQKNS
HPGD block – blocks human HPGD enzyme activity; purified HPGD, NADH fluorescence kinetic, PGE2 substrate; Potency, µM, for the others: at the top dose activity change, negative = inhibition, usual class: inhibitors; 4.3% of 150,000 active; AID 894; active means well fitted inhibition curve with a large enough effect, not every such curve was filed as active; inconclusive means small, poorly fitted or top-dose-only effect, or another doubt; inactive means no such curve, though single readings can be large or run the other way
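NADH formation kinetics: reaction with 30 uM PGE2 and 1 mM NAD+ (final), 20 nM enzyme, Tris-HCl pH 8 with Tween 20, after 15 min compound preincubation at room temperature. Fluorescence change, last versus first of five reads.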
* marks the source's active call; other numbers are inactive results; ? = inconclusive; nt = not tested or not shown; [ ] = remark or other dose. Unless noted, the call rests on the fitted dose curve; in most records, active means well fitted curve in the direction sought with a large enough effect; inconclusive means small, poorly fitted or top-dose-only effect, or another doubt; inactive means no such curve, though single readings can be large; an effect the other way counts as inactive or inconclusive. Unless noted, on the % scale 0 is the no-effect control and ±100 the full control effect; potency means the concentration at half of the fitted maximal effect.

SMILES | Tau fibril FP | Tau fluor counter | Tau ThT inhib | NPSR antag | ALDH1A1 block | HPGD block
COCCn1nnnc1C(c1ccc(OC)cc1OC)N1CCN(c2ccccc2F)CC1 (centres undefined) | 2% | 2% | -5% | -16%[46.1 µM] | -9% | nt
O=C1c2ccccc2C(Nc2ccc(Cl)cn2)N1c1cccnc1 (centres undefined) | -3% | -9% | 0% | 0%[46.1 µM] | -7% | -7%
CC(C)OC(=O)CSc1nnc(-c2ccc(C(C)(C)C)cc2)n1N | 9% | 1% | -12% | 1%[46.1 µM] | 18µM* | 18µM*
NS(=O)(=O)c1ccc(NC(=S)NC2CCCCCC2)cc1 | -2% | -14% | -2% | -9% | ? | -12%
COc1ccccc1CNc1ccc(-c2nc(-c3cccnc3)no2)cc1[N+](=O)[O-] | -13% | -7% | -1% | nt | nt | nt
Cc1ccccc1NC(=S)NCc1ccc(Cl)cc1 | 7% | -5% | 3% | -29% | ? | 16µM*
CCc1cc2c(=O)n(Cc3ccco3)c(SCC(=O)N3CCCc4ccccc43)nc2s1 | -15% | -2% | ? | ? | 4.5µM* | -26%
Cc1cc(C)cc(Oc2ccc(NC(=O)C3CC=CCC3C(=O)O)cc2)c1 (centres undefined) | 2% | -1% | -9% | -3% | 2.8µM* | nt
Cc1ccc(-c2cc(-c3ccc4c(c3)NC(=O)CO4)nc3c2COc2ccccc2-3)cc1 | ? | -18% | 4% | nt | nt | nt
S=C(NCC1CCCO1)Nc1ccc(Cl)cc1Cl (centres undefined) | -4% | -2% | -2% | 10% | -5% | 28µM*
C/C(CC(=O)NCCN1CCOCC1)=N\NC(=O)c1ccncc1 | -12% | -13% | -19% | 35% | nt | nt
O=C(c1ccccc1)N1CCCC(C(=O)N2CCN(c3ccccc3)CC2)C1 (centres undefined) | -1% | -7% | -6% | 7% | nt | nt
CCN(CC)c1ccc(CNc2nc3ccccc3n2CC)cc1 | 7% | -24% | nt | -25% | nt | nt
Cc1ccc(-c2c(C#N)c(N)n3c(nc4ccccc43)c2C#N)cc1 | ? | ? | ? | -8%[46.1 µM] | 19µM* | ?
CS(=O)(=O)N1CCC(C(=O)NCc2ccc(F)cc2)CC1 | -2% | -3% | -2% | 3% | 3% | nt
Cc1ncc(/C=C2\C(=O)Nc3ccccc32)[nH]1 | 1% | -12% | 16µM* | 48% | 4% | nt
COc1ccc(NC(=O)c2c(Nc3ccccc3)sc(C(=O)c3ccc(F)cc3)c2N)cc1 | 3% | ? | 11µM* | -23%[46.1 µM] | -3% | ?
O=c1c2oc3ccccc3c2[nH]c(=S)n1-c1ccccc1 | -9% | 1% | -4% | -30% | 7.9µM* | -15%
O=C(/C=C/c1ccco1)Nc1ccc2c(c1)OCO2 | 6% | 6% | 3% | -10% | ? | nt
COc1ccc([N+](=O)[O-])cc1/C=N/NC(=O)CNC(=O)C(c1ccccc1)c1ccccc1 | 8% | ? | -12% | 9% | ? | -18%
CC(C)c1nn2c(=O)cc(COC(=O)c3cccs3)nc2s1 | -1% | -1% | -7% | nt | nt | nt
C/C(=N\Nc1ccc([N+](=O)[O-])cc1)c1cc2ccccc2o1 | -11% | 8.9µM*[quencher] | 2.8µM* | -28% | 4% | nt
CC1(C)CC(=O)C(N=Nc2cc3c(cc2[N+](=O)[O-])OCCO3)=C(O)C1 | 12% | 1% | ? | -3% | 0.56µM* | nt
Cc1ccc(C(=O)c2cc(C)sc2NC(=O)CN2CCN(C(=O)c3ccco3)CC2)cc1 | 12% | -11% | ? | ? | 25µM* | nt
Cc1nc2ccccc2c(=O)n1/N=C/c1ccc2ccccc2c1O | -2% | ? | ? | 25% | nt | nt
O=c1c(O)c(-c2ccc(O)c(O)c2)oc2c(OC3OC(CO)C(O)C(O)C3O)c(O)cc(O)c12 (centres undefined) | ? | -28% | 14µM* | nt | ? | 28µM*
OC(CNc1nc2ccccc2s1)c1ccccc1 (centres undefined) | 9% | -10% | -11% | -3%[46.1 µM] | 7% | 10µM*
Cc1ccc(SCc2[nH]nc3c2C2(C(=O)Nc4ccc([N+](=O)[O-])cc42)C(C#N)=C(N)O3)cc1 (centres undefined) | -8% | ? | ? | -15%[46.1 µM] | 13µM* | -22%
